Data on 49 compounds can be found in PubChem BioAssay AID720708 (National Center for Advancing Translational Sciences (NCATS), 2013).

Hit rate of the full screen: of about 360,000 compounds, about 660 (0.18%) were called active. Inconclusive results (about 2%) are left out. The entries come from a sample that favours actives as a whole. Unmarked numbers belong to inactive results. Calls come from the whole dose curve; as a rule, active = well fitted inhibition curve with a large enough effect; inconclusive = small, poorly fitted or top-dose-only effect; inactive = no such curve, though single readings can be large or run the other way.
% is set by controls: 0 for no effect and ±100 for the full control effect; potency is the fitted concentration of half-maximal effect.

Sequence of Rap guanine nucleotide exchange factor 4 (Homo sapiens) (Q8WZA2 whole entry, looked up): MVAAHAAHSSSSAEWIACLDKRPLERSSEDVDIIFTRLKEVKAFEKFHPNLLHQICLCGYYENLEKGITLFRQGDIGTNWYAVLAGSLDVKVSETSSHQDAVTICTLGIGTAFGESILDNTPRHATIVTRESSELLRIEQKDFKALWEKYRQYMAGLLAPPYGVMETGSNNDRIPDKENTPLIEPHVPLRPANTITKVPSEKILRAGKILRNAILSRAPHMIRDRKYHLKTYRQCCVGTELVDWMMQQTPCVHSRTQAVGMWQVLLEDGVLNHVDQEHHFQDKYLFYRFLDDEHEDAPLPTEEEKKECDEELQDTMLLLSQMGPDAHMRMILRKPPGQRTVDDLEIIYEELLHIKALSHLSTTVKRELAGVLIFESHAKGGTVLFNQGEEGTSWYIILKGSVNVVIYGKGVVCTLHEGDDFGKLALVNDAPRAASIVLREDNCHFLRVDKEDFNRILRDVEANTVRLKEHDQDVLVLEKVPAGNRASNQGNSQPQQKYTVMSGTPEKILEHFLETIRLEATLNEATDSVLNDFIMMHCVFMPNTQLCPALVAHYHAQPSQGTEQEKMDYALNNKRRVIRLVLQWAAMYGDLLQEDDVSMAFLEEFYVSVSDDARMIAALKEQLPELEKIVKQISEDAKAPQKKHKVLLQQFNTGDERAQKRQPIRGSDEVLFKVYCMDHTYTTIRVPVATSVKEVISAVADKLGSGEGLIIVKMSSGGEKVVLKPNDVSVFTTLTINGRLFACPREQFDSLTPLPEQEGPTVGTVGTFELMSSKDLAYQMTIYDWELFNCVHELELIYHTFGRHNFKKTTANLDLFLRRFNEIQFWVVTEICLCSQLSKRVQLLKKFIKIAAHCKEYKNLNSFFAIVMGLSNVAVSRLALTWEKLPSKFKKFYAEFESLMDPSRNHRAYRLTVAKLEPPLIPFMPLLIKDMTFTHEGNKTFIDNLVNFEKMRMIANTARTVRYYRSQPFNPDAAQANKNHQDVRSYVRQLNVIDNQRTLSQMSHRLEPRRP

The test addresses Rap guanine nucleotide exchange factor 4 (Homo sapiens) (UniProt Q8WZA2). Nature of the test: qHTS for Antagonist of cAMP-regulated guanine nucleotide exchange factor 2 (EPAC2): primary screen. Note: nearly all actives have a fitted effect of over 45% in size. As to conditions: EPAC2 GEF exchange of Rap1B-BODIPY-GDP, fluorescence; series mostly up to 114 µM; activity, negative = inhibition: at the top concentration.
With `CC(C)(C)Cc1c(C2CCCCC2)nc2ccc(Br)cn12`, the “activity, negative = inhibition” value was -25%.

As for `O=C(Nc1cc(Cl)ccc1N1CCOCC1)c1ccc(N2CCCC2=O)cc1`, the “activity, negative = inhibition” value is 0.558%.

`O=C1COc2ccc(C(=O)COC(=O)CCOc3ccccc3)cc2N1`: the “activity, negative = inhibition” value is 5.36%.

With `O=C1NC2(CCCCC2)N=C1c1ccccc1`, the “activity, negative = inhibition” value is 6.31%.

As to `Cc1cccc(C)c1NC(=O)C(c1ccc(C(F)(F)F)cc1)n1c(=O)c(-c2ccco2)nc2ccccc21` (centres undefined), the “activity, negative = inhibition” value is -16.5%.

Regarding `COC(=O)c1ccc2nc(-c3cccc(Br)c3)c(Cc3ccc(OC)cc3C)n2c1`, the “activity, negative = inhibition” value is -6.84%.

Regarding `O=C(CCC(=O)n1ncc2ccccc21)NCc1ccccc1Cl`, the “activity, negative = inhibition” value was -5.43%.

Consider `N#CCOc1ccc(C2=NO[C@@H]3[C@@H]4C[C@@H]([C@H]5C(=O)N(c6ccc7c(c6)OCO7)C(=O)[C@@H]45)[C@H]23)cc1`, for which the “activity, negative = inhibition” value is -9.46%.

In the case of `O=C(NCc1ccco1)c1cccc(-c2ccc3nncn3c2)c1`, the “activity, negative = inhibition” value was -4.43%.

`OCCC#Cc1ccc(N2C(c3ccsc3)=Cc3ccc(F)cc3C2c2c[nH]c3ccccc23)cc1` (centres undefined): the “activity, negative = inhibition” value was 6.26%.

As to `CCN1CCN(C(=O)c2cc3cc4ccc(OC)cc4nc3s2)CC1`, the “activity, negative = inhibition” value is -2.76%.

With `Cc1cccc(NS(=O)(=O)c2ccc(C(=O)NCC(C)(C)N3CCOCC3)cc2)c1C`, the “activity, negative = inhibition” value was 24.5%.

Regarding `O=S(=O)(/N=C(/Nc1ccccc1)c1ccccc1)c1cccs1`, the “activity, negative = inhibition” value was 5.66%.

Turning to `COc1cccc(C2CC(c3cccs3)=NN2C(=O)CSC2=NCCS2)c1OC` (centres undefined), the “activity, negative = inhibition” value was 0.0512%.

Take `O=C1OCCOC2CCCc3oc(-c4ccccc4)c1c32` (centres undefined): the “activity, negative = inhibition” value is -5.11%.

On to `CCOc1ccc(CCNC(=O)C(CC)n2nc(C)n3c(cc4sccc43)c2=O)cc1OCC` (centres undefined), for which the “activity, negative = inhibition” value was 7.88%.

In the case of `Cc1ccc(-n2ncc3c2CC(C)(C)CC3NC(=O)CCc2cnn(C)c2)cc1` (centres undefined), the “activity, negative = inhibition” value was -0.921%.

Take `COC(=O)c1sccc1NC(=O)c1ccc(Cl)cc1`: the “activity, negative = inhibition” value was 5.53%.

`O=S(=O)(Nc1cccc(-c2ccc(N3CCOCC3)nn2)c1)c1ccc(Cl)c(Cl)c1`: the “activity, negative = inhibition” value is -13.3%.

As to `CC1(C)OC(=O)C2=C(C[C@@H](C3CC3)O[C@H]2c2ccc(Cl)cc2)O1`, the “activity, negative = inhibition” value is -12.1%.

For the compound `COC(=O)Cn1c(=NC(=O)c2cc(OC)c(OC)c(OC)c2)sc2cc(OC)ccc21`, the “activity, negative = inhibition” value was -0.061%.

For the compound `O=C(NCc1ccccc1)C1CNCC(C(=O)NCc2ccccc2)C1` (centres undefined), the “activity, negative = inhibition” value was 6.8%.

Regarding `C=CCNC(=S)NNC(=O)c1ccc(Br)o1`, the “activity, negative = inhibition” value is 0.381%.

With `C#CCOCCOCCOCCNc1nc(N2CCN(C(=O)CCCCCCCCCCNC(=O)[C@H](CCCCN)n3cc(C)nn3)CC2)nc(N2CCN(C(=O)CCCCCCCCCCNC(=O)[C@H](CO)n3cc(CCCSC)nn3)CC2)n1`, the Potency is 50.1 µM (active).

In the case of `O=C(OC1CC2CC1[C@H]1CCCCN1C2=O)N1CCOCC1` (some centres undefined), the “activity, negative = inhibition” value is 0.539%.

As for `COC(=O)C1=C[C@@H](C(=O)OC)[C@@H]2C3=C(C(=O)[C@]2(C)NC(=O)c2ccccc2)[C@H](C)n2c(=O)n(C)c(=O)n2[C@@H]3C1`, the “activity, negative = inhibition” value is 4.54%.

For `COc1cccc2c(C)c(C(=O)O)[nH]c12`, the “activity, negative = inhibition” value was 0.659%.

Regarding `CCOC(=O)[C@]12CCCC=C1N(CCC1=CCCCC1)C(=O)[C@H](CC(=O)NCCCCc1ccccc1)C2`, the “activity, negative = inhibition” value is -10.5%.

Consider `CCN(C(=O)COC(=O)c1c(NC(C)=O)sc(C)c1C)C1CCS(=O)(=O)C1` (centres undefined), for which the “activity, negative = inhibition” value is 2.22%.

On to `COC(=O)[C@@]12C[C@@H](CC(=O)NCCCCc3ccccc3)C(=O)N(CCc3ccc(OC)c(OC)c3)C1=CCC(C)(C)C2`, for which the “activity, negative = inhibition” value is 3%.

Consider `CCOC(=O)N1CCN(Cc2nc3c(c(=O)n(C)c(=O)n3C)n2Cc2ccccc2)CC1`, for which the “activity, negative = inhibition” value is -1.88%.

Consider `O=C(O)CCCN1C(=O)C2C3c4ccccc4C(c4ccccc43)[C@@H]2C1=O` (some centres undefined), for which the “activity, negative = inhibition” value is 6.33%.

As for `C=C1C(=O)OC2C1CCC(C)=CCCC1(C)OC21` (centres undefined), the “activity, negative = inhibition” value is 5.97%.

`O=C(Nc1cc(S(=O)(=O)N2CCOCC2)ccc1Cl)c1cc(=O)c2ccccc2o1`: the “activity, negative = inhibition” value was -0.0117%.

Turning to `Cc1c(C(=O)NCC2CC2)sc(=O)n1Cc1cccc(F)c1`, the “activity, negative = inhibition” value was 1.07%.

`Cc1cccc(C)c1NC1=NC(=S)N(c2ccc(N(C)C)cc2)C1(C)C`: the “activity, negative = inhibition” value is -0.385%.

As for `Cc1c(Cl)c([N+](=O)[O-])nn1CC(=O)NCCCN1CCOCC1`, the “activity, negative = inhibition” value is 3.26%.

Consider `CC(C)OC(=O)c1sc2nc3c(cc2c1N)C(=O)CCC3`, for which the “activity, negative = inhibition” value is 7.66%.

On to `O=C(NC1CCCCC1)C(c1cc2ccccc2o1)n1c(=O)c(-c2ccco2)nc2ccccc21` (centres undefined), for which the “activity, negative = inhibition” value was -8.44%.

With `Cc1c2cnn(-c3ccccc3)c(=O)c2c(C)n1CCCC(=O)N1CCN(C)CC1`, the “activity, negative = inhibition” value was -7.56%.

In the case of `CC1(C)OC(=O)C2=C(C[C@@H](C3CCCC3)O[C@@H]2c2ccc(Cl)cc2)O1`, the “activity, negative = inhibition” value was -4.79%.

Take `O=C(CC1C(=O)NCCN1CC(c1ccccc1)c1ccccc1)NCCc1cn[nH]c1` (centres undefined): the “activity, negative = inhibition” value is 3.71%.

As for `CC(=O)Cc1nsc(NC(=O)c2ccc(Cl)cc2Cl)n1`, the “activity, negative = inhibition” value is -1.18%.

In the case of `CCCCCn1c(SCCC(C)C)nc2c1c(=O)[nH]c(=O)n2C`, the “activity, negative = inhibition” value was -3.83%.

On to `Nc1[nH]c(C(=O)c2ccccc2)c(-c2ccc(Br)cc2)c1C(=O)NC1CC1`, for which the “activity, negative = inhibition” value was -3.82%.

As for `Cc1ccc(Nc2cc(C)nc3c(C)ccc([N+](=O)[O-])c23)cc1`, the Potency is 44.7 µM (active).

Regarding `COc1ccc(NC(=O)C(c2ccncc2)n2c(=O)c(-c3cc4ccccc4[nH]3)nc3ccccc32)cc1` (centres undefined), the “activity, negative = inhibition” value was -10.2%.

`CC(=O)NNC(=O)c1csc(Cc2c(Cl)sc3ccc(Cl)cc23)n1`: the “activity, negative = inhibition” value is -15.8%.

Regarding `O=C(O)c1ccccc1N=N/C(=N/Nc1cc(S(=O)(=O)O)ccc1O)c1ccccc1`, the Potency was 50.1 µM (active).
